Structures are written as SMILES. Values joined by “and” are separate entries in the source; they are usually repeats but may differ in a detail not shown here. Equal entries are not always repeated. Results filed as inconclusive are left out. Active and inactive are the calls of the source. Unless noted, the call rests on the fitted dose curve; in most records, active means well fitted curve in the direction sought with a large enough effect; inconclusive means small, poorly fitted or top-dose-only effect, or another doubt; inactive means no such curve, though single readings can be large; an effect the other way counts as inactive or inconclusive.

Test [1] can be described thus: Cell Viability - SK-N-SH (AID 435; calls by dose curve; further: potency means the concentration at half of the fitted maximal effect). To be noted: SK-N-SH neuroblastoma cell viability qHTS. Summed up:
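qHTS cytotoxicity: CellTiter-Glo ATP luminescence after 40 h compound exposure of human neuroblastoma SK-N-SH cells at 37 °C. AC50 derived by Hill-equation fitting, with DMSO as basal and 100 uM tamoxifen as full inhibition.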

A short description of test [2]: Cell Viability - N2a (AID 540).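 Further: plate controls were DMSO alone for no effect and tamoxifen control for full effect; nearly all actives have a fitted effect of over 45% in size.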 To be noted: N2a mouse neuroblastoma cell viability; activity change, negative = cytotoxicity: at 92.2 µM (top of the series). Summed up:
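In this qHTS cytotoxicity screen, ATP-dependent luciferase luminescence reports viable N2a cells after a 40 hr compound exposure in complete culture medium. Potencies are AC50 values from standard Hill equation fits.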

A short description of test [3]: Cell Viability - Renal Proximal Tubule (AID 545).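 Further: cells exposed to compound for 40 hours; nearly all actives have a fitted effect of over 40% in size.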 To be noted: renal proximal tubule cells viability; series mostly up to 91.7 µM. Summed up:
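Viability taken as intracellular ATP (CellTiter-Glo luminescence) after 40 hr, 37 °C compound treatment of primary proximal tubule cells from rat kidney, 1000 cells/well; Hill-equation fits of qHTS concentration-response data gave AC50.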

A short description of test [4]: Cellular Toxicity (caspase-3) Jurkat (AID 655).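 Further: cells exposed to compound for 16 h at 37 °C before reading.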 To be noted: Jurkat caspase-3 activation, luminescence; caspase-3 activation: at 92.2 µM (top of the series), DMSO = 0%, tamoxifen = 100%. The method, boiled down:
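Luminescent Caspase-Glo 3/7 read-out (20 min, room temperature) after 16 h compound treatment at 37 C of 5000 Jurkat cells per well. AC50 derived by Hill-equation fitting, scaled between DMSO basal and 100 uM tamoxifen stimulation.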

Test [5] in a line: Cellular Toxicity (caspase-3) MRC-5 (AID 659). To be noted: MRC-5 cells, luminescence, normalized: DMSO 0%, 10 µM staurosporine 100%; series mostly up to 91.7 µM. The method, boiled down:
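Luminescent Caspase-Glo 3/7 read-out (1 h, room temperature) after a 16 h, 37 °C compound exposure of MRC-5 lung fibroblasts at 1500 cells/well. Concentration-response AC50 from Hill equation; 0% DMSO, 100% 10 uM staurosporine.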

Test [6] deals with Cytochrome P450 3A4 (Homo sapiens) (UniProt P08684). Put plainly: qHTS Assay for Inhibitors and Substrates of Cytochrome P450 3A4 (AID 884). Further: on the % scale 0 is the no-effect control and ±100 the full control effect; nearly all actives have a fitted effect of over 50% in size. To be noted: recombinant CYP3A4, Luciferin-PPXE luminescence; series mostly up to 57.1 µM. The method, boiled down: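 Luminescent readout of luciferin produced by CYP3A4 (20 nM) dealkylation of Luciferin-PPXE, 25 uM (its KM). NADPH-driven reaction ran 60 min at RT after 10 min compound preincubation; data scaled to 57 uM ketoconazole as 100% inhibition.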
Sequence of Cytochrome P450 3A4 (Homo sapiens) (P08684 whole entry, looked up): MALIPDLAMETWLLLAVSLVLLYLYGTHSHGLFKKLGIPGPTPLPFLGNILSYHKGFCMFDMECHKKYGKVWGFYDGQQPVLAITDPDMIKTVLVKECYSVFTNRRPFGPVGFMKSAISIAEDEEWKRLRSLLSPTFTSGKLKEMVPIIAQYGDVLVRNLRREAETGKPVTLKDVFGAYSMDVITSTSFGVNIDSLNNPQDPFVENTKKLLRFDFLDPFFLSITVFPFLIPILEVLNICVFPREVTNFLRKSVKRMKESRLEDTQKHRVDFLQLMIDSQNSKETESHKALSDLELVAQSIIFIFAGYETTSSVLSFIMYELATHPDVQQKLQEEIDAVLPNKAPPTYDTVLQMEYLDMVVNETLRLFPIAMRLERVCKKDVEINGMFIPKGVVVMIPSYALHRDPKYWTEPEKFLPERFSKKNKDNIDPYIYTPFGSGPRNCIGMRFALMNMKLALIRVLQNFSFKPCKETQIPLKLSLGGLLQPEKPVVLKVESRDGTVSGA

Test [7] is described as follows: Cell Viability - LYMP2-001 (AID 921).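 Further: 0% = DMSO only and full inhibition = tetraoctylammonium bromide control wells; nearly all actives have a fitted effect of over 70% in size.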 To be noted: LYMP2-001 lymphoblastoid cell viability; series mostly up to 92.2 µM. Summed up: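 Cellular ATP loss read by luciferase luminescence after 24 h compound exposure at 37 C in complete medium. LYMP2-001 lymphoblastoid cells, 2500/well; qHTS concentration-response data fitted with Hill equation for AC50.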
The nature of test [8]: MultiTox-Fluor Cytotoxicity Assay - LYMP1-002 - Dead Cells (AID 960).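 Further: 0% = DMSO and 100% = tetraoctylammonium bromide; nearly all actives have a fitted effect of over 60% in size.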 To be noted: LYMP1-002 lymphoblastoid cells, dead-cell protease fluorescence; series mostly up to 46.1 µM. The method, boiled down: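 Concentration-dependent increases in membrane-leaked protease activity are quantified in LYMP1-002 cells after 16 hr treatment; values are normalized against DMSO and tetraoctylammonium bromide (15 uM) controls and AC50 derived by Hill modeling.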

Test [9] is described as follows: Cell Viability - LYMP2-005 (AID 967).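 Further: plate controls were DMSO only for no effect and 92 µM tetraoctylammonium bromide control for full effect.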 To be noted: LYMP2-005 lymphoblastoid cell viability; series mostly up to 92.2 µM. Summed up:
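LYMP2-005 human lymphoblastoid cells (2500/well) were treated with compounds for 24 h at 37 C. Intracellular ATP was then measured by CellTiter-Glo luminescence after 30 min at room temperature. AC50 values came from Hill-equation fits of qHTS concentration-response data.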

Test [10] in a line: Cell Viability - LYMP2-015 (AID 971).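 Further: 0% = DMSO only and full effect = 92 µM tetraoctylammonium bromide; nearly all actives have a fitted effect of over 55% in size.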 To be noted: LYMP2-015 lymphoblastoid cell viability; series mostly up to 92.2 µM. Summed up:
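AC50 values reflect Hill-model fits of ATP-based luminescence (CellTiter-Glo) from a human lymphoblastoid line, 2500 cells/well, treated 24 hr at 37 C.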

A short description of test [11]: Cell Viability - LYMP2-002 (AID 977).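 Further: plate controls were DMSO only for no effect and 92 µM tetraoctylammonium bromide for full effect.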 To be noted: LYMP2-002 lymphoblastoid cell viability, qHTS; series mostly up to 92.2 µM. The method, boiled down: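 Human lymphoblastoid cells (2500/well) in complete medium were preincubated 5 hr at 37 C, then exposed to compounds for 24 hr at 37 C. Intracellular ATP was read by CellTiter-Glo luminescence; AC50 came from Hill-equation concentration-response fits.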
In general terms: Quantitative high-throughput screening tests each substance at several concentrations.

Test [12] is described as follows: Cell Viability - LYMP2-010 (AID 981). Further: on the % scale 0 is the no-effect control and ±100 the full control effect; nearly all actives have a fitted effect of over 55% in size. To be noted: LYMP2-010 lymphoblastoid cell viability, qHTS; series mostly up to 92.2 µM. The method, boiled down: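 This 24 hr viability screen uses LYMP2-010 lymphoblastoid cells, quantifies ATP via luciferase luminescence, and derives AC50 from Hill fits of qHTS concentration-response data.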
Test [13] is described as follows: Cell Viability - LYMP2-020 (AID 986).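 Further: plate controls were DMSO only for no effect and tetraoctylammonium bromide at 92 µM for full effect; nearly all actives have a fitted effect of over 55% in size.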 To be noted: series mostly up to 92.2 µM. Summed up: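 Cells at 2500 per well receive a 24 hr compound exposure at 37 C. Viability is measured as ATP-dependent luciferase luminescence, with AC50 modeled from qHTS concentration-response curves.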
Test [14] in a line: Cell Viability - LYMP2-022 (AID 987).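 Further: 0% = DMSO alone and full effect = tetraoctylammonium bromide at 92 µM; nearly all actives have a fitted effect of over 55% in size.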 To be noted: LYMP2-022 lymphoblastoid cell viability; series mostly up to 92.2 µM. Summed up: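 In this qHTS cytotoxicity screen, compound titrations were incubated 24 hr at 37 C with human lymphoblastoid cells in complete medium. Luciferase-based ATP luminescence provided the viability signal.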
Test [15] can be described thus: qHTS assay for small molecule agonists of retinoid X receptor alpha signaling (AID 588544). To be noted: HEK293T RXRa-UAS-bla, beta-lactamase reporter, 18 h; 530 nm emission.
The target of test [16] is Thyroid hormone receptor beta (Homo sapiens) (UniProt P10828). Kind of test: qHTS assay for small molecule agonists of thyroid hormone receptor beta signaling (AID 588545; calls by dose curve). To be noted: TR-UAS-bla GripTite HEK 293, beta-lactamase ratio, agonist mode, 18 h; series mostly up to 76.7 µM. Summed up: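 HEK 293 TR-UAS-bla; agonist mode; 18 hrs, 37 C; CCF4, ex 405/em 460 and 530 nm; norm. T3 10 nM = 100%, DMSO = 0%; Hill fit → EC50, efficacy.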
Sequence of Thyroid hormone receptor beta (Homo sapiens) (P10828 whole entry, looked up): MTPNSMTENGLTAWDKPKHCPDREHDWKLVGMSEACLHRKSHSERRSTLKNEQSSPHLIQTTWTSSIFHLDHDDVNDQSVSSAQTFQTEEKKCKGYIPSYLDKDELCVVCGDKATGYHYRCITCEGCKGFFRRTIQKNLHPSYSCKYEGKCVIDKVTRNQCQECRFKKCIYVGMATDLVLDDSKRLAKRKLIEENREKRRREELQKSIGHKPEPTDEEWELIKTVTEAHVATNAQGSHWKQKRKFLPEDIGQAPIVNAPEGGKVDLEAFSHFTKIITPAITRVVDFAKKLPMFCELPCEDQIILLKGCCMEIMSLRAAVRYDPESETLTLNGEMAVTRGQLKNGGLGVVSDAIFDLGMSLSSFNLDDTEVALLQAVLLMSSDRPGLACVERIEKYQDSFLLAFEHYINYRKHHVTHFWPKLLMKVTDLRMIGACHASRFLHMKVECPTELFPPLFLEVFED

The nature of test [17]: qHTS assay for small molecule antagonists of retinoid X receptor alpha signaling (AID 588546; active means well fitted inhibition curve with a large enough effect in the signal ratio, with a control signal flat, not every such curve was filed as active; the % refers to the signal ratio;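 further: cells stimulated with 9-cis-retinoic acid as agonist; on the % scale 0 is the no-effect control and ±100 the full control effect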). To be noted: HEK293T RXRa-UAS-bla, beta-lactamase ratio, antagonist mode; measured here: W530 green channel, cytotoxicity proxy. Summed up: (§1)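 Beta-lactamase reporter inhibition, read as CCF4 fluorescence ratio (ex 405, em 460/530 nm) after 2 h at RT. HEK293T UAS-bla cells, 2500/well, were stimulated with 9-cis-RA at 500 or 100 nM final alongside test compound for 18 h at 37 C.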

The target of test [18] is Retinoic acid receptor RXR-alpha (Homo sapiens) (UniProt P19793). Described as above. To be noted: HEK293T RXRa-UAS-bla, beta-lactamase ratio, antagonist mode. The method, boiled down:
as §1

Test [19] deals with Thyroid hormone receptor beta (Homo sapiens) (UniProt P10828). Put plainly: qHTS assay for small molecule antagonists of thyroid hormone receptor beta signaling (AID 588547; active means well fitted inhibition curve with a large enough effect in the signal ratio, with a control signal flat, not every such curve was filed as active; the % refers to the signal ratio;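 further: cells stimulated with 0.4 nM T3 agonist during compound exposure; on the % scale 0 is the no-effect control and ±100 the full control effect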). To be noted: TR-UAS-bla HEK293, beta-lactamase ratio, antagonist mode, 18 h. The method, boiled down:
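Inhibition of T3-driven (0.4nM final) beta-lactamase reporter activity was measured over 0.59 nM to 92 uM compound after 18 h at 37 C. The cells were GripTite HEK293 TR-UAS-bla in charcoal/dextran-stripped serum, with CCF4 ratio read-out and IC50 from Hill fits.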

Test [20] deals with Tumor necrosis factor (Homo sapiens) (UniProt P01375). Kind of test: qHTS assay to identify small molecules that stimulate Tumor Necrosis Factor-alpha (TNF-alpha) secretion (AID 651757; active means well fitted curve in the direction sought with a large enough effect in the signal ratio; the % refers to the signal ratio; further: 0% is about no effect). To be noted: Human cells, HTRF 665/615 ratio; series mostly up to 92.2 µM. Summed up: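 Using 3000 THP-1 cells per well, compounds and controls were applied for 17 hrs at 37 C. Detection followed with two labeled anti-TNF-alpha antibodies (cryptate donor, XL665 acceptor) for 3 hr at room temperature, measured by TR-FRET.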
Sequence of Tumor necrosis factor (Homo sapiens) (P01375 whole entry, looked up): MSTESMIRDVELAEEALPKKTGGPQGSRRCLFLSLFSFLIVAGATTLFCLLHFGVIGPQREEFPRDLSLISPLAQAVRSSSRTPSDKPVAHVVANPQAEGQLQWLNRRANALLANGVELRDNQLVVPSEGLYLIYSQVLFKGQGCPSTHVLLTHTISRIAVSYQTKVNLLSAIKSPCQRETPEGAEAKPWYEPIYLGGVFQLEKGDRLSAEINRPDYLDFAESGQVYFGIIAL

Sequence of Retinoic acid receptor RXR-alpha (Homo sapiens) (P19793 whole entry, looked up): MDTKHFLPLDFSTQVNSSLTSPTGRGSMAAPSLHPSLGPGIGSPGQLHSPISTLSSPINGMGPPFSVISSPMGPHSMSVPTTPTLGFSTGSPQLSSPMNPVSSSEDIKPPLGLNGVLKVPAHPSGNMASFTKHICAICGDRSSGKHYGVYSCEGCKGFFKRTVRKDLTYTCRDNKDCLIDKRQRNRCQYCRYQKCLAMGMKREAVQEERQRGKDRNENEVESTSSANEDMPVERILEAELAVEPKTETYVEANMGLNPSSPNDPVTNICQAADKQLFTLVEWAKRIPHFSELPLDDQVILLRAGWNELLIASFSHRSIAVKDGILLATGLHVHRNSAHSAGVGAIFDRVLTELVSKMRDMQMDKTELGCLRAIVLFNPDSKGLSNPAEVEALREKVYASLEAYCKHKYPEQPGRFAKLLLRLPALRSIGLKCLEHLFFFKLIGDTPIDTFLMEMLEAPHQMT

Turning to `CC(C)CC(C)N` (configuration not stated), the Potency in [1] was > 92 µM (inactive). Also, the Potency result in test [2], in [6], in test [7], in [8], in [9] and in [10] was “inactive” each time. For the same molecule, the Potency entry in test [11], in test [12], in test [13], in test [14] and in [16] was “inactive” throughout. Also, the molecule was called inactive in test [3], in [5] and in test [20]. For the same molecule, the caspase-3 activation in [4] was 1.95% (inactive). In addition, the figures for the max response in test [15], in test [17] and in test [18] were -12.2%, -2.75% and 1.28% (inactive), respectively. Further, in [19], the activity change % (negative = inhibition) was 11.1% (inactive).
On to `c1ccc(P(c2ccccc2)c2ccccc2)cc1`, for which the Potency in test [1] was > 92 µM (inactive). In addition, the Potency result in test [2], in [6], in [7], in test [10], in test [11] and in [12] was “inactive” throughout. Also, the Potency entry in test [13], in test [14] and in test [16] was “inactive” throughout. In addition, the call in test [3], in test [5] and in [20] was inactive. Further, in test [4], the caspase-3 activation was 0.655% (inactive). Also, the max response is 22.6% in [15], -7.38% in test [17] and 14.4% (inactive) in [18]. In addition, the activity change % (negative = inhibition) in test [19] was 5.79% (inactive).
As to `Oc1ccc(Cl)c(Cl)c1Cl`, the Potency in [1] is > 92 µM (inactive). Also, the molecule was classed as inactive in test [3], in test [5] and in test [20]. For the same molecule, the caspase-3 activation in test [4] was 0.688% (inactive). The Potency result in test [7], in test [8], in [9], in test [10], in test [11] and in [12] was “inactive” each time. Also, the Potency result in [13], in test [14] and in test [16] was “inactive” in each case. In addition, the max response in test [15] is -5.29%. Also, in test [19], the activity change % (negative = inhibition) was 14.5% (inactive).
In the case of `Nc1cc(Cl)ccc1O`, in test [1], the Potency was > 92 µM (inactive). The outcome in test [3] and in [5] was inactive. Besides, in test [4], the caspase-3 activation is 15.3% (inactive). In addition, the Potency entry in test [6], in test [7], in test [8], in test [9], in test [13] and in test [16] was “inactive” throughout. Moreover, the max response in test [17] is -1.3%; in test [18], -9.48% (inactive).
Regarding `Clc1ccc(C(c2ccccc2Cl)C(Cl)(Cl)Cl)cc1` (configuration not stated), the call in test [3], in test [5] and in test [20] was inactive. The caspase-3 activation in test [4] was 5.05% (inactive). Moreover, the Potency result in [6], in [7], in [9], in test [10], in test [11] and in [13] was “inactive” each time. Further, the Potency result in test [14] and in [16] was “inactive” throughout. For the same molecule, the values for the max response in test [17] and in [18] were 5.48% and -26% (inactive), respectively.
`CC(C)(C)OOC(=O)c1ccccc1`: the Potency in test [1] was > 92 µM (inactive). Moreover, the Potency entry in test [2], in [6], in test [8], in test [9], in test [10] and in test [11] was “inactive” each time. The Potency entry in test [12], in test [13], in test [14] and in test [16] was “inactive” throughout. In addition, the call in test [3], in test [5] and in [20] was inactive. Also, the caspase-3 activation in test [4] was 6.04% (inactive). Moreover, the max response was 3.54% and -7.62% in test [15]; -18.8% and -11.9% in [17]; 2.22% (inactive) and 6.61% (inactive) in test [18]. The activity change % (negative = inhibition) in [19] is 11.4% (inactive).
In the case of `Nn1cnnc1`, in test [1], the Potency is > 92 µM (inactive). Further, the Potency result in test [2], in test [6], in test [7], in test [8], in test [9] and in [10] was “inactive” throughout. Also, the Potency result in test [11], in test [12], in [13], in test [14] and in [16] was “inactive” throughout. Besides, the outcome in test [3], in [5] and in [20] was inactive. For the same molecule, the caspase-3 activation in test [4] was 0.14% (inactive). The max response was 6.31% in test [15], -0.424% in test [17] and 24.4% (inactive) in test [18]. In addition, the activity change % (negative = inhibition) in [19] was 12.8% (inactive).
Turning to `CN(C)c1ccc(N=Nc2ccccc2)cc1`, the Potency in test [1] was > 92 µM (inactive). For the same molecule, the caspase-3 activation in [4] was -9.1% (inactive). Further, the molecule was classed as inactive in test [5]. In addition, the Potency entry in test [6], in test [7], in test [12], in [13], in test [14] and in test [16] was “inactive” each time. Further, the values for the max response in [15], in test [17] and in test [18] were -0.567%, -11.2% and -20.4% (inactive), respectively. In test [19], the activity change % (negative = inhibition) was -4.36% (inactive).

These data come from PubChem BioAssay (NCATS).
